About 83,000 compounds went through this panel and 20% of them were active in at least one assay; those are over-represented in the sample as a whole.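 48-hour exposure, single concentration, 96-well plates; percent growth endpoint where 0 means no net growth. Active: below 10.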 Unmarked numbers belong to inactive results. The source made the active and inactive calls.

What all share (test): NCI-60 one-dose screen, 48 h (100 = growth as untreated, 0 = no growth, -100 = all killed)
Details in all cases: 10 µM unless noted

Test [1] has as its system NCI-H226 lung.
The test system of test [2] is NCI-H322M lung.
The test system of test [3] is HOP-62 NSCLC.
Test [4] deals with NCI-H460 lung.
Test [5] deals with HOP-92 NSCLC.
Test [6] concerns NCI-H522 lung.
For test [7], the system named is A549/ATCC NSCLC.
The test system of test [8] is 786-0 renal.
Test [9] deals with COLO 205 colon.
The subject of test [10] is DU-145 prostate.

For the compound `C=CCSc1ccc2c(c1)C(N1CCNCC1)=Nc1ccccc1O2`, the growth in [1] is 87.4% [8.25 µM]; in test [2], 85.6% [8.25 µM]; in test [3], 84.7% [8.25 µM]; in test [4] it was 85.7% [8.25 µM]; in test [5], 34.2% [8.25 µM]; in test [6] it was 74% [8.25 µM]. Also, the growth in test [7] was 71.7% [8.25 µM]; in [8] it was 60.4% [8.25 µM]; in [9] it was 7.69% [8.25 µM] (active); in [10], 90.8% [8.25 µM].
Take `CC1=C(C)C(=O)C(Nc2cccc(C(F)(F)F)c2)=C(Cl)C1=O`: the growth is 90.9% in test [1]; 101% in [2]; 91% in test [3]; 94.9% in [4]; 48.9% in test [5]; 17.7% in test [6]. Also, the growth was 96.8% in [7], 102% in test [8], 102% in test [9] and 99.7% in [10].
Regarding `Cn1ccnc1C(=O)/C=C/c1ccc(NC(=O)Nc2ccccc2)cc1`, the growth was 35.9% in test [1]; 28.8% in test [2]; 16.1% in test [3]; -56.7% (active) in [4]; 57.4% in [5]; 11.9% in [6]. Moreover, the growth is 6.79% (active) in [7], 5.89% (active) in test [8], 11.1% in [9] and 4.23% (active) in test [10].
As for `O=C(N/N=C/c1cccs1)c1[nH]c2ccc(Br)cc2c1-c1ccccc1`, the growth in [1] was 50.9%; in test [2] it was 44.7%; in [3] it was 44.2%; in test [4], 6.54% (active); in test [5] it was 39.9%; in test [6], -43.9% (active). The growth in test [7] is 23.1%; in [8] it was 12%; in test [9] it was -67.6% (active); in [10], 20.7%.
Regarding `COc1ccc(/C=C/C(=O)c2ccc(NC(=O)CSc3nnc(-c4ccc5nc(-c6ccc(Cl)cc6)[nH]c5c4)o3)cc2)cc1`, the growth is 87.6% in test [1]; 103% in test [2]; 103% in test [3]; 102% in test [4]; 102% in test [5]; 79.1% in test [6]. In addition, the growth in test [7] was 105%; in test [8], 99.6%; in test [9], 118%; in [10], 108%.
As for `Fc1ccc(-c2cc3nc(C(Cl)Cl)nc(-c4ccccc4)n3n2)cc1`, the growth in test [1] is 85.7%; in test [2], -33.9% (active); in test [3] it was -36.9% (active); in [4], -69.1% (active); in test [5], -27.7% (active); in test [6], 42.4%. In addition, the growth was -45.6% (active) in [7], 5.34% (active) in [8], -72.5% (active) in test [9] and -33.8% (active) in [10].
Turning to `COc1ccccc1/C=C/C=N/NC1=NC2C(S1)N(C)C(=O)N2C` (stereo not given), the growth in test [1] was 55.7%; in test [2] it was 51.7%; in test [3], 35.6%; in [4], 11.1%; in [5] it was 9.2% (active); in test [6], -24% (active). For the same compound, the growth in [7] was 48.3%; in [8] it was 44.2%; in test [9], 5.69% (active); in test [10], 24.5%.
Regarding `O=C(O)CCCCCN1C(=O)/C(=C/c2ccc(O)c(O)c2)SC1=S`, the growth is 106% in [1]; 89.9% in [2]; 110% in test [3]; 108% in test [4]; 139% in test [5]; 98% in [6]. Also, the growth in test [7] is 113%; in [8], 105%; in test [9], 125%; in [10], 103%.
Consider `CS(=O)(=O)c1ccc(-c2nc3ccccn3c2C=Nc2ccc(Cl)cc2)cc1`, for which the growth was 102% in [1]; 76.7% in test [2]; 82.8% in [3]; 57.7% in test [4]; 98.5% in [5]; 58.6% in test [6]. Further, the growth in test [7] was 72.1%; in test [8], 69.5%; in test [9], 99.6%; in test [10] it was 61.3%.
`N#Cc1c(-c2ccc(Cl)cc2)nc(SCc2ccc([N+](=O)[O-])cc2)nc1N1CCNCC1`: the growth in test [1] was 85.2%; in test [2], 40.5%; in test [3], 57.1%; in test [4], -66.6% (active); in test [5] it was -8.29% (active); in [6], 64.1%. In addition, the growth in test [7] is 5.31% (active); in test [8], -50% (active); in test [9] it was -82% (active); in [10], 0.384% (active).
For the compound `Cc1cccc2sc(/N=C(\N)C(Cl)(Cl)Cl)nc12`, the growth in test [1] was 100%; in [2] it was 103%; in [3] it was 81.5%; in test [4], 100%; in [5], 101%; in [6], 95.7%. Further, the growth in test [7] is 92.2%; in [8], 93.9%; in [9] it was 110%; in test [10] it was 92.2%.
As for `COc1cc(OC)c(C2SCC(=O)N2Nc2ncnc3ccccc23)cc1OC` (stereo not given), the growth in test [1] was 107%; in test [2], 96.4%; in [3], 100%; in test [4] it was 111%; in [5], 147%; in test [6] it was 98.9%. The growth in test [7] was 104%; in test [8], 104%; in test [9], 113%; in [10], 106%.
For `Fc1ccc(-c2nc(C(Cl)Cl)nc3cc(-c4ccccc4)nn23)cc1`, the growth was 74.7% in test [1]; -41.6% (active) in [2]; -19.5% (active) in test [3]; -67.6% (active) in test [4]; 12.8% in [5]; -41.4% (active) in test [6]. In addition, the growth was -45.1% (active) in test [7], 70% in [8], -76.3% (active) in test [9] and -18.2% (active) in [10].
With `O=C(Oc1ccc2ccc(=O)oc2c1)c1ccc(Cl)cc1`, the growth in test [1] was 104%; in test [2], 99%; in test [3], 108%; in [4] it was 103%; in test [5], 95.2%; in test [6], 105%. The growth is 94.2% in test [7], 100% in [8], 114% in test [9] and 108% in test [10].
As for `Cn1ccnc1C(=O)/C=C/c1ccc(NC(=O)Nc2ccc(Cl)cc2)cc1`, the growth was 81.9% in test [1]; 95.1% in [2]; 94.8% in test [3]; 59.6% in test [4]; 104% in [5]; 78.2% in test [6]. The growth in test [7] is 86.8%; in test [8] it was 56.8%; in [9] it was 95.9%; in [10], 75.7%.
On to `COC(=O)C(C)NS(=O)(=O)/N=C1\NC(=O)NC1=C(Cl)Cl` (stereo not given), for which the growth was 106% in test [1]; 102% in [2]; 111% in [3]; 113% in test [4]; 107% in [5]; 101% in test [6]. Moreover, the growth in test [7] was 105%; in [8], 103%; in [9], 115%; in test [10] it was 109%.
As to `OC1CCN(CCCOc2c3ccc(Cl)cc3nc3c2oc2ccccc23)CC1`, the growth in test [1] was -6.33% (active); in test [2], -16.3% (active); in [3], 12.5%; in [4] it was -9.21% (active); in [5], -4% (active); in test [6] it was -48.9% (active). Further, the growth in [7] is 9.13% (active); in test [8], -30.7% (active); in test [9], -69% (active); in [10] it was -0.646% (active).
In the case of `O=C(N/N=C/c1ccc[nH]1)c1[nH]c2ccc(Br)cc2c1-c1ccccc1`, the growth was 35.9% in [1]; 32.4% in test [2]; 22.2% in test [3]; 2.17% (active) in test [4]; 15.5% in [5]; -20.2% (active) in test [6]. The growth in test [7] is 17.6%; in [8], 13.7%; in test [9], 6.05% (active); in test [10], 20.6%.
In the case of `Cn1cc(-c2cc(N)n3nc(-c4cn(C)c5ccc(Br)cc45)cc3n2)c2cc(Br)ccc21`, the growth in test [1] was 109%; in [2], 86.2%; in [3] it was 94.8%; in test [4] it was 69%; in [5] it was 76.9%; in [6], 102%. In addition, the growth is 91% in test [7], 94% in [8], 118% in test [9] and 60.5% in test [10].
On to `N#Cc1c(-c2ccc(Cl)cc2)nc2c(-c3ccccc3)c(Nc3ccccc3)nn2c1N`, for which the growth was 41.5% in test [1]; 64% in test [2]; 57.5% in [3]; -8.88% (active) in [4]; 35.2% in [5]; 72.3% in test [6]. The growth is 29.5% in test [7], 25.1% in [8], 57% in test [9] and 63.6% in [10].
Take `CCN1C(=S)N(CC)C2C1NN=C1SC(c3ccccc3)=CC(=O)N12` (stereo not given): the growth in test [1] was 101%; in [2], 110%; in test [3], 100%; in test [4] it was 117%; in test [5], 103%; in test [6] it was 94.5%. For the same compound, the growth in test [7] was 101%; in test [8], 104%; in [9] it was 115%; in test [10], 117%.
For `COc1cc(-c2nc3ccc(-c4nnc(SCC(=O)Nc5ccc(C(=O)/C=C/c6ccc(Cl)cc6)cc5)o4)cc3[nH]2)cc(OC)c1OC`, the growth in [1] was 91.7%; in [2] it was 96.2%; in test [3] it was 101%; in test [4] it was 105%; in test [5] it was 82.2%; in [6] it was 92.6%. The growth was 101% in test [7], 90.8% in test [8], 108% in test [9] and 104% in test [10].
Consider `COc1cc2nc(-c3ccc(C)cc3)cc(OCCCNCC3CCCO3)c2cc1OC` (stereo not given), for which the growth in test [1] is 89.4%; in [2] it was 70.4%; in test [3] it was 75.2%; in test [4], 38%; in [5], 47%; in test [6], 59.1%. The growth is 61.6% in [7], 73.5% in test [8], 45.4% in [9] and 60% in [10].
Consider `COc1ccc(C(=O)c2cc(C(=O)/C=C/c3c(Cl)cccc3Cl)c3cc(C)ccn23)cc1`, for which the growth in test [1] was 103%; in test [2], 98.3%; in test [3], 98.5%; in [4], 100%; in test [5] it was 97.3%; in test [6], 91.5%. The growth in [7] is 99.6%; in test [8] it was 100%; in [9], 108%; in test [10], 106%.
Take `O=C(NNc1nc2cc(F)ccc2n2c(CN3CC4(COC4)C3)ccc12)c1cnccn1`: the growth in [1] is 7.31% (active); in [2], 22.7%; in [3] it was 23%; in [4], -7.69% (active); in test [5], 45.2%; in test [6] it was 2.26% (active). The growth was 13.2% in test [7], -6.84% (active) in test [8], 20.2% in [9] and 24.8% in test [10].
Turning to `CCCC(=O)NC(c1cccc(N(C)C)c1)c1cc(C)c2cccnc2c1O` (stereo not given), the growth is 65.4% in test [1]; 44.9% in [2]; 44% in test [3]; 25.7% in [4]; 64.2% in test [5]; 75.3% in [6]. Moreover, the growth in [7] is 79.3%; in test [8], 56.6%; in test [9], 88%; in [10] it was 66.2%.
`COc1ccc(C(=O)/C=C/c2ccc(OCc3ccc(Cl)cc3)c(OC)c2)cc1OC`: the growth was 56.4% in [1]; 70.9% in test [2]; 103% in test [3]; 61.9% in test [4]; 64.9% in test [5]; 68.3% in [6]. Further, the growth in [7] was 70%; in test [8], 80.7%; in [9] it was 88.4%; in test [10], 72.3%.

Values taken from PubChem BioAssay (NCI).
